What is called Inhibition is the percentage by which the read-out fell short of the control. The low end stands for a weak effect, the high end for a strong effect.

For experiment [1], the system named is Plasmodium falciparum. The experiment in a line: GSK_TCMDC: Inhibition of Plasmodium falciparum 3D7 in whole red blood cells, using parasite LDH activity as an index of growth. Test compounds present at 2uM. Format: functional.
Experiment [2] relates to Plasmodium falciparum. Briefly: GSK_TCMDC: Inhibition of Plasmodium falciparum Dd2 in whole red blood cells, using parasite LDH activity as an index of growth. Test compounds present at 2uM. Format: functional.

Regarding `Nc1nc(N)c2c(ccc3c2ccn3Cc2ccc(Br)cc2)n1`, the Inhibition stood at 100% with Plasmodium falciparum [1] and 98% in the experiment on Plasmodium falciparum [2].

With `Cc1nc(C)c(-c2ccc(Oc3ccc(Cl)c(Cl)c3)cc2)c(O)c1Br`, the Inhibition with Plasmodium falciparum [1] was found to be 97%; with Plasmodium falciparum [2], 96%.

With `Cc1nc(N)nc(N)c1-c1cc(Cl)c(Cl)c(Cl)c1`, the Inhibition in the experiment on Plasmodium falciparum [1] is 97%; in the experiment on Plasmodium falciparum [2] it was 0%.

On to `CC(=O)Oc1c(Cl)c(C)nc(C)c1-c1ccc(Oc2ccc(Cl)cc2)cc1`, for which the Inhibition with Plasmodium falciparum [1] is listed as 98%; in the experiment with Plasmodium falciparum [2] it was 96%.

For `COc1cc(Cc2cnc(N)nc2N)cc(OCCCCNS(=O)(=O)C(F)(F)F)c1OC`, the Inhibition stood at 84% with Plasmodium falciparum [1] and 0% in the experiment with Plasmodium falciparum [2].

As to `Nc1ncc(-c2ccc(Br)cc2)c(N)n1`, the Inhibition in the experiment with Plasmodium falciparum [1] was determined as 89%; with Plasmodium falciparum [2], 0%.

For the compound `CC(=O)Oc1c(Br)c(C)nc(C)c1-c1ccc(Oc2ccc(OC(F)(F)F)cc2)cc1`, the results for the Inhibition in the experiment on Plasmodium falciparum [1] and in the experiment on Plasmodium falciparum [2] were 98% and 97%, respectively.

For `COc1ccc2c(O)c(Br)c(C)nc2c1`, the values for the Inhibition in the experiment on Plasmodium falciparum [1] and in the experiment with Plasmodium falciparum [2] were 89% and 74%, respectively.

As for `Cc1nc(C)c(-c2ccc(Oc3ccc(Cl)c(Cl)c3)cc2)c(O)c1Cl`, the Inhibition was 100% with Plasmodium falciparum [1] and 97% in the experiment with Plasmodium falciparum [2].

`Nc1nc(N)c2c(ccc3c2ccn3Cc2ccc3c(c2)OCO3)n1`: the values for the Inhibition with Plasmodium falciparum [1] and in the experiment on Plasmodium falciparum [2] were 100% and 95%, respectively.

As for `CC(C)Cn1cc2c(ccc3nc(N)nc(N)c32)n1`, the Inhibition with Plasmodium falciparum [1] is given as 97%; in the experiment on Plasmodium falciparum [2] it was 2%.

For `CCCCN(CCCC)CCCN(CCCN(CCCC)CCCC)c1cc(C)nc(Nc2ccc(Cl)cc2)n1.O=C(O)C(=O)O`, the Inhibition is given as 100% in the experiment on Plasmodium falciparum [1] and 99% in the experiment with Plasmodium falciparum [2].

Consider `CCN(Cc1cccc2ccccc12)c1ccc2nc(N)nc(N)c2c1.Cl`, for which the Inhibition in the experiment with Plasmodium falciparum [1] and in the experiment with Plasmodium falciparum [2] was 100% in each case.

With `Cc1[nH]c(C)c(-c2ccc(Oc3ccc(C(F)(F)F)cc3)cc2)c(=O)c1Br`, the Inhibition in the experiment on Plasmodium falciparum [1] and in the experiment on Plasmodium falciparum [2] was 97% in each case.

Regarding `Cl.Oc1cc2ccccc2cc1CNC1CCCCC1`, the Inhibition is 98% in the experiment on Plasmodium falciparum [1] and 89% with Plasmodium falciparum [2].

Regarding `COc1cccc2c(O)c(CNC3CCCCC3)ccc12.Cl`, the Inhibition with Plasmodium falciparum [1] was 100%; with Plasmodium falciparum [2] it was 98%.

Take `Nc1ncc(-c2ccc(S(=O)(=O)Nc3ccc(C(=O)N[C@@H](CCC(=O)O)C(=O)O)cc3)cc2)c(=O)[nH]1`: the Inhibition was 99% with Plasmodium falciparum [1] and 0% in the experiment with Plasmodium falciparum [2].

`COc1ccc2c(CNCCCCCCNCc3c(OC)ccc4cc(OC)ccc34)c(OC)ccc2c1.CS(=O)(=O)O`: the Inhibition in the experiment on Plasmodium falciparum [1] is recorded as 100%; with Plasmodium falciparum [2], 79%.

In the case of `Cc1nc(C)c(-c2ccc(Oc3ccc(Cl)cc3)c(Cl)c2)c(O)c1Br`, the Inhibition in the experiment with Plasmodium falciparum [1] was determined as 97%; in the experiment with Plasmodium falciparum [2] it was 96%.

Consider `CC(C)Oc1ccc2ccccc2c1CNCCCCCCNCc1c(OC(C)C)ccc2ccccc12.CS(=O)(=O)O`, for which the Inhibition is listed as 99% in the experiment with Plasmodium falciparum [1] and 90% in the experiment with Plasmodium falciparum [2].

In the case of `CCN(CC)CCCC(C)Nc1c2ccc(Cl)cc2nc2ccc(OC)cc12.Cl.O` (centres undefined), the Inhibition in the experiment with Plasmodium falciparum [1] and in the experiment on Plasmodium falciparum [2] was 100% each time.

`Nc1nc(Cc2ccc(Cl)cc2)nc(Cc2ccc(Cl)cc2)n1`: the figures for the Inhibition with Plasmodium falciparum [1] and in the experiment with Plasmodium falciparum [2] were 85% and 0%, respectively.

Regarding `Cc1nc(C)c(-c2ccc(S(=O)(=O)c3ccc(Cl)cc3)cc2)c(O)c1Br`, the Inhibition in the experiment with Plasmodium falciparum [1] and in the experiment with Plasmodium falciparum [2] was 97% in each case.

With `CCOC(=O)c1nc2ccc(SC3CCCCC3)cn2c1Br`, the Inhibition in the experiment with Plasmodium falciparum [1] worked out at 86%; in the experiment with Plasmodium falciparum [2], 3%.

Regarding `Nc1nc(N)c2c(Sc3ccccc3)cccc2n1`, the Inhibition in the experiment on Plasmodium falciparum [1] was found to be 97%; in the experiment on Plasmodium falciparum [2], 0%.

As for `CCCCC#Cc1cnc2nc(N)[nH]c(=O)c2n1`, the Inhibition in the experiment on Plasmodium falciparum [1] came to 89%; in the experiment with Plasmodium falciparum [2], 2%.

As to `CCOc1cc2ncnc(Nc3ccc(OCc4ccccc4OC)c(OC)c3)c2cc1OCC.Cl`, the Inhibition in the experiment on Plasmodium falciparum [1] is 97%; with Plasmodium falciparum [2], 52%.

In the case of `CN(C)S(=O)(=O)n1ccc2c3c(N)nc(N)nc3ccc21`, the figures for the Inhibition in the experiment with Plasmodium falciparum [1] and in the experiment with Plasmodium falciparum [2] were 94% and 0%, respectively.

As for `Cc1nc(C)c(-c2ccc(Oc3ccc(Cl)cc3)cc2)c(O)c1I`, the Inhibition in the experiment on Plasmodium falciparum [1] was 88%; with Plasmodium falciparum [2], 49%.

For `CCCc1cc2c3c(N)nc(N)nc3ccc2n1CC`, the results for the Inhibition with Plasmodium falciparum [1] and in the experiment with Plasmodium falciparum [2] were 96% and 6%, respectively.

Consider `Cl.c1ccc2c(CNCCCN3CCN(CCCNCc4c5ccccc5cc5ccccc45)CC3)c3ccccc3cc2c1`, for which the Inhibition in the experiment with Plasmodium falciparum [1] and in the experiment with Plasmodium falciparum [2] was 100% throughout.

With `CCc1nc(N)nc(N)c1-c1ccc2c(c1)CCCC2`, the Inhibition in the experiment with Plasmodium falciparum [1] was 95%; in the experiment on Plasmodium falciparum [2], 0%.

`Cc1cccc(-c2c(C)nc(N)nc2N)c1`: the values for the Inhibition with Plasmodium falciparum [1] and in the experiment on Plasmodium falciparum [2] were 88% and 0%, respectively.

As for `CN=C(N)c1ccc(NC(=O)C=Cc2ccc(C(=O)Nc3ccc(C(N)=NC)cc3)cc2)cc1.Cl`, the Inhibition in the experiment on Plasmodium falciparum [1] was determined as 97%; with Plasmodium falciparum [2], 100%.

Regarding `CC(=O)Oc1c(Cl)c(C)nc(C)c1-c1ccc(Oc2ccc(OC(F)(F)F)cc2)cc1`, the Inhibition came out at 97% with Plasmodium falciparum [1] and 98% in the experiment with Plasmodium falciparum [2].

As for `CCN1C(=O)C(=NN=C(S)N2CCCC2)c2ccccc21`, the Inhibition in the experiment on Plasmodium falciparum [1] worked out at 91%; in the experiment on Plasmodium falciparum [2] it was 9%.

Regarding `COc1ccc(Cc2c(Cl)nc3nc(N)nc(N)c3c2C)c(OC)c1OC`, the values for the Inhibition in the experiment with Plasmodium falciparum [1] and in the experiment on Plasmodium falciparum [2] were 98% and 0%, respectively.

As for `CCCCOc1c(CCNCCCCNCCc2cc(OC)c3ccccc3c2OCCCC)cc(OC)c2ccccc12.CS(=O)(=O)O`, the Inhibition in the experiment on Plasmodium falciparum [1] was 91%; with Plasmodium falciparum [2], 47%.

As for `CC1CNC(c2ccc(NC(=O)Nc3ccc(C4=NC(C)CN4)cc3)cc2)=N1.Cl` (centres undefined), the values for the Inhibition in the experiment on Plasmodium falciparum [1] and with Plasmodium falciparum [2] were 85% and 67%, respectively.

Take `Cl.Nc1ccncc1C(=O)NCCCCN1CCN(c2nsc3ccccc23)CC1`: the figures for the Inhibition with Plasmodium falciparum [1] and with Plasmodium falciparum [2] were 100% and 9%, respectively.

In the case of `COc1ccc(-c2cnc(N)nc2N)cc1Cl`, the Inhibition with Plasmodium falciparum [1] stood at 84%; in the experiment with Plasmodium falciparum [2], 1%.

Turning to `COc1ccc2nc3cc(Cl)ccc3c(Nc3ccc(Oc4ccc(Nc5c6ccc(Cl)cc6nc6ccc(OC)cc56)cc4)cc3)c2c1.Cl`, the results for the Inhibition in the experiment with Plasmodium falciparum [1] and in the experiment with Plasmodium falciparum [2] were 86% and 93%, respectively.

These data come from ChEMBL document CHEMBL1157539, “Thousands of chemical starting points for antimalarial lead identification” (Nature, 2010).
